# Reference: PubChem BioAssay (Tox21)
# Inconclusive results are not listed. Activity calls are given as the source filed them. Calls come from the whole dose curve.
# Target: Thyrotropin receptor (Homo sapiens) (UniProt P16473)
# Experiment: qHTS assay to identify small molecule antagonists of the thyroid stimulating hormone receptor (TSHR) signaling pathway (AID 1259385); note: nearly all actives have a fitted effect of over 20% in size
# Details: TSHR-HEK293 cAMP HTRF, TSH-stimulated antagonist mode; series mostly up to 92.4 µM; activity change, negative = inhibition: at the top concentration
# From the text: U.S. Tox21 Program National Center for Advancing Translational Sciences [NCATS] NIH Chemical Genomics Center [NCGC] U.S. Environmental Protection Agency [EPA] National Institutes of Environmental Health Sciences [NIEHS] National Toxicology Program [NTP] U.S. Food and Drug Administration [FDA] Tox21 Assay Overview: TSHR is the receptor for thyrotropin (thyroid stimulating hormone or TSH), a member of the glycoprotein hormone family. TSH is released by the anterior pituitary gland and is the main regulator of thyroid gland growth and development. Upon binding circulating thyrotropin, a G-protein signal cascade activates adenylyl cyclase and […] cAMP concentration is increased. cAMP is a key second messenger involved extensively in cellular signal transduction pathways associated with the majority of G-protein coupled receptors (GPCRs). The activation of these GPCRs by neurotransmitters, lipids, nucleotides, peptides and hormones results in the activation or the inhibition of plasma membrane-bound adenylate cyclase through heterotrimeric G-proteins. A cell-based TSHR assay can be used to screen chemical compounds that modulate TSHR either in agonist or antagonist mode.
# Tox21 Assay Protocol Summary: TSHR-Hek293 cells were dispensed at 800 cells/4uL/well in 1536-well white plates using a Multidrop dispenser. After the assay plates were incubated at a 37C/5% CO2 incubator for 18 hrs, 23 nL of compounds dissolved in DMSO, positive controls or DMSO only was transferred to the assay plate by a pin tool, followed by 1 ul medium containing Ro20-1724. For the antagonist mode screening, 1 uL of TSH was added on the top of the cell/compound mixtures to achieve a final agonist concentration of 1.5 ng/mL. After 30 min of incubation at room temperature, 2.5 ul/well of cAMP-d2 and 2.5 ul/well of anti-cAMP-cryptate were added respectively into the assay plates using a Flying Reagent Dispenser. The plates were incubated at room temperature for 1 hr. The fluorescence intensity in the plates was measured using an Envision plate reader. Each test compound was measured at 15 concentrations and in triplicates.
# % is set by controls: 0 for no effect and ±100 for the full control effect.
# Chain of Thyrotropin receptor (Homo sapiens) (P16473 whole entry, looked up): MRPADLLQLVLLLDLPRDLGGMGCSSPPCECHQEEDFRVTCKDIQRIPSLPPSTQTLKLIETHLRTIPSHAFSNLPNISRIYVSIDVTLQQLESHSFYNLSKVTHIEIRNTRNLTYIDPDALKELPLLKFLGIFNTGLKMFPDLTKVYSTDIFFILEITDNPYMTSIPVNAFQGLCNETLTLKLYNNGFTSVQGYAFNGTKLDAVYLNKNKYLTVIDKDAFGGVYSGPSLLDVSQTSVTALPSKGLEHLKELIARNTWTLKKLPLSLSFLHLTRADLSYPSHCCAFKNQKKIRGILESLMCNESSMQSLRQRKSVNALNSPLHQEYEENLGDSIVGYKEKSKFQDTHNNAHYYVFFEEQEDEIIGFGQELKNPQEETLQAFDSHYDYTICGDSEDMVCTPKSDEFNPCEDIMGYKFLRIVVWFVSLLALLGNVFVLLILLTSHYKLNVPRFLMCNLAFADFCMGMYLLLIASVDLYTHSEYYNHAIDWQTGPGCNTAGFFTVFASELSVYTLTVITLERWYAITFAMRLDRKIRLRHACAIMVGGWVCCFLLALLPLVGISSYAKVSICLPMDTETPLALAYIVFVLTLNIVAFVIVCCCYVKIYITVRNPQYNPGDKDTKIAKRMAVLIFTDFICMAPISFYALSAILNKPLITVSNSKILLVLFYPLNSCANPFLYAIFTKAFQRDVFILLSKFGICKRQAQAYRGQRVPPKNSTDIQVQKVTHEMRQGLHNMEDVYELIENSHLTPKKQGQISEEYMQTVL
row,SMILES,"activity change, negative = inhibition"
1,COC(=O)C1=C(C)NC(C)=C(C(=O)OC(C)(C)CN(C)CCC(c2ccccc2)c2ccccc2)C1c1cccc([N+](=O)[O-])c1 (stereo not given),7.05% [at 42.5 µM] (inactive)
2,COc1cc(OC)c2ccc(=O)oc2c1,0.29% (inactive)
3,FC(F)(F)C(F)(F)C(F)(F)C(F)(F)CCI,0.652% [at 42.5 µM] (inactive)
4,COC(=O)Nc1nc2ccc(C(=O)C3CC3)cc2[nH]1,0.138% [at 42.5 µM] (inactive)
5,Cc1ccc(NC(=O)N(C)C)cc1NC(=O)N(C)C,0.523% (inactive)
6,O=C1[C@@H]2[C@H]3CC[C@H](C3)[C@@H]2C(=O)N1CCCCN1CCN(c2ncccn2)CC1,1.68% [at 42.5 µM] (inactive)
7,C[C@H](CS)C(=O)N1CCC[C@H]1C(=O)O,0.053% [at 42.5 µM] (inactive)
8,CCC(C)(C)C(=O)O,1.97% (inactive)
9,CCCCCCC(O)CCOC(C)=O (stereo not given),-3.67% [at 240 µM] (inactive)
10,Nc1nc2ccc(OC(F)(F)F)cc2s1,1.36% [at 42.5 µM] (inactive)
11,COC(=O)c1sccc1S(N)(=O)=O,0.0063% (inactive)
12,O=C(O)CO,-1.77% (inactive)
13,CNCc1ccc(NC(=O)c2c[nH]c3c2C(=O)CCC3)cc1,-5.96% (inactive)
14,CC[C@H]1OC(=O)[C@H](C)[C@@H](O[C@H]2C[C@@](C)(OC)[C@@H](O)[C@H](C)O2)[C@H](C)[C@@H](O[C@@H]2O[C@H](C)C[C@H](N(C)C)[C@H]2O)[C@](C)(O)C[C@@H](C)CN(C)[C@H](C)[C@@H](O)[C@]1(C)O,-1.39% [at 42.5 µM] (inactive)
15,CC(C)(O)c1coc(S(=O)(=O)NC(=O)Nc2c3c(cc4c2CCC4)CCC3)c1,2.69% (inactive)
16,CC(C)COC(=O)COc1cc(Cl)c(Cl)cc1Cl,-11.5% (inactive)
17,CCN(CC)CCOc1ccccc1C(=O)CCc1ccccc1,-6.6% [at 42.5 µM] (inactive)
18,CSCC[C@H](NC(=O)[C@H](Cc1c[nH]c2ccccc12)NC(=O)CCNC(=O)OC(C)(C)C)C(=O)N[C@@H](CC(=O)O)C(=O)N[C@@H](Cc1ccccc1)C(N)=O,2.52% [at 42.5 µM] (inactive)
19,CCCCC[C@H](O)/C=C/[C@H]1[C@H](O)CC(=O)[C@@H]1C/C=C\CCCC(=O)O,7.88% [at 42.5 µM] (inactive)
20,CCN(CC)CCOC(=O)C(c1ccccc1)c1ccccc1,0.775% [at 42.5 µM] (inactive)

row,SMILES,"activity change, negative = inhibition"
1,CC[C@H]1OC(=O)[C@H](C)[C@@H](O[C@H]2C[C@@](C)(OC)[C@@H](O)[C@H](C)O2)[C@H](C)[C@@H](O[C@@H]2O[C@H](C)C[C@H](N(C)C)[C@H]2O)[C@](C)(O)C[C@@H](C)C(=O)[C@H](C)[C@@H](O)[C@]1(C)O,-0.544% [at 42.5 µM] (inactive)
2,C=C(C)c1ccccc1,-0.0246% (inactive)
3,CC1CCC(C(C)CS)CC1S (stereo not given),1.46% (inactive)
4,COc1cc(S(=O)(=O)Nc2ccccc2)c(OC)cc1N,-0.528% (inactive)
5,CC(C)c1ccc(C(=O)N=C(N)N)cc1S(C)(=O)=O,-0.609% [at 42.5 µM] (inactive)
6,ClC1=C(Cl)C1(Cl)Cl,0.0073% (inactive)
7,CC(C)(C(=O)c1cccnc1)c1cccnc1,2.56% [at 42.5 µM] (inactive)
8,O=C(NS(=O)(=O)/C=C/c1ccccc1)c1ccc(F)cc1Cl,0% (inactive)
9,CCCCCCOC(=O)CCCCC,-0.615% (inactive)
10,CC1C(C)(C)C2=C(C(=O)CCC2)C1(C)C (stereo not given),-5.98% (inactive)
11,CCN(CC)CCNC(=O)c1cc(Cl)c(N)cc1OC,3.79% [at 42.5 µM] (inactive)
12,CCCCCCCCCCCCCCN(C)C,-0.0954% [at 19 µM] (inactive)
13,O=CNNC=O,-1.67% (inactive)
14,O=c1[nH][nH]c(=O)c2cc([N+](=O)[O-])ccc12,-0.77% (inactive)
15,CC(CN(CCN(CC(C)OCCO)CC(C)OCCO)CC(C)OCCO)OCCO (stereo not given),-1.01% (inactive)
16,CCOC(=O)N1CCC(Nc2ccc(Cl)cc2N)CC1,2.48% [at 42.5 µM] (inactive)
17,O=NN(CCCl)C(=O)NCCCl,-0.233% [at 42.5 µM] (inactive)
18,CCCc1nc2c(C)cc(-c3nc4ccccc4n3C)cc2n1Cc1ccc(-c2ccccc2C(=O)O)cc1,-4.54% [at 42.5 µM] (inactive)
19,CC(=O)Oc1cccc(O)c1,-3.73% [at 42.5 µM] (inactive)
20,Cc1ccc2c(c1[N+](=O)[O-])C(=O)c1ccccc1C2=O,1.14% [at 42.5 µM] (inactive)
